NCOA3 inh: SRC3 coactivator transcriptional activity inhibitors, primary screen, cell-based, luminescence; AID 588352, 2011; Nuclear receptor coactivator 3 (Homo sapiens), Q9Y6Q9; inhibition, % at 3.6 µM; HEK293 GAL4-SRC3 luciferase reporter; actives 0.17% (n = 360,000);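 active means inhibition above a per-campaign cutoff, the mean of all compounds plus 3 SD, cut at about 60% in these data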;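 further: 0% = DMSO-treated cells and 100% = gossypol-treated cells at 36 µM; higher means less SRC3-driven luciferase light from the GAL4 reporter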
NR5A2 inv ag: LRH-1 (NR5A2) inverse agonists, primary screen, cell-based, luminescence, HEK293T, StAR-luciferase reporter | AID 602396, 2012 | LRH-1 transfected, 24 h | inhibition, % at 3.6 µM | Nuclear receptor subfamily 5 group A member 2 (Homo sapiens), O00482 | actives 0.13% (n = 360,000);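 active means inhibition above the mean inhibition of all tested compounds plus 3 SD, cut at about 73% in these data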;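 further: 0% = DMSO wells and 100% = reporter-only cells lacking LRH-1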
NCOA1 inh: SRC1 coactivator transcriptional activity inhibitors, primary screen, cell-based, luminescence; Nuclear receptor coactivator 1 (Homo sapiens), Q15788; HEK293 GAL4-SRC1 luciferase reporter; inhibition, % at 3.6 µM; actives 0.12% (n = 360,000);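 active means inhibition above the campaign mean plus 3 SD, with each screening campaign given its own cutoff, cut at about 60% in these data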;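 further: 0% = DMSO treated cells and 100% = gossypol at 36 µM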
SRC2 inh: inhibition of GAL4-SRC2 driven luciferase reporter, primary screen, SRC2 inhibitor project, cell-based, luminescence. actives 0.17% (n = 370,000). Nuclear receptor coactivator 2 (Homo sapiens), Q15596. AID 651957, 2012. HEK293 GAL4-SRC2 luciferase reporter. inhibition, % at 9 µM;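 active means inhibition above the mean inhibition of all tested compounds plus 3 SD, set per campaign, cut at about 52% in these data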;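 further: 0% = DMSO treated cells and 100% = cells given Gossypol at 36 µM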
Target sequence (Q15596 whole entry, looked up, the tested form may be a part): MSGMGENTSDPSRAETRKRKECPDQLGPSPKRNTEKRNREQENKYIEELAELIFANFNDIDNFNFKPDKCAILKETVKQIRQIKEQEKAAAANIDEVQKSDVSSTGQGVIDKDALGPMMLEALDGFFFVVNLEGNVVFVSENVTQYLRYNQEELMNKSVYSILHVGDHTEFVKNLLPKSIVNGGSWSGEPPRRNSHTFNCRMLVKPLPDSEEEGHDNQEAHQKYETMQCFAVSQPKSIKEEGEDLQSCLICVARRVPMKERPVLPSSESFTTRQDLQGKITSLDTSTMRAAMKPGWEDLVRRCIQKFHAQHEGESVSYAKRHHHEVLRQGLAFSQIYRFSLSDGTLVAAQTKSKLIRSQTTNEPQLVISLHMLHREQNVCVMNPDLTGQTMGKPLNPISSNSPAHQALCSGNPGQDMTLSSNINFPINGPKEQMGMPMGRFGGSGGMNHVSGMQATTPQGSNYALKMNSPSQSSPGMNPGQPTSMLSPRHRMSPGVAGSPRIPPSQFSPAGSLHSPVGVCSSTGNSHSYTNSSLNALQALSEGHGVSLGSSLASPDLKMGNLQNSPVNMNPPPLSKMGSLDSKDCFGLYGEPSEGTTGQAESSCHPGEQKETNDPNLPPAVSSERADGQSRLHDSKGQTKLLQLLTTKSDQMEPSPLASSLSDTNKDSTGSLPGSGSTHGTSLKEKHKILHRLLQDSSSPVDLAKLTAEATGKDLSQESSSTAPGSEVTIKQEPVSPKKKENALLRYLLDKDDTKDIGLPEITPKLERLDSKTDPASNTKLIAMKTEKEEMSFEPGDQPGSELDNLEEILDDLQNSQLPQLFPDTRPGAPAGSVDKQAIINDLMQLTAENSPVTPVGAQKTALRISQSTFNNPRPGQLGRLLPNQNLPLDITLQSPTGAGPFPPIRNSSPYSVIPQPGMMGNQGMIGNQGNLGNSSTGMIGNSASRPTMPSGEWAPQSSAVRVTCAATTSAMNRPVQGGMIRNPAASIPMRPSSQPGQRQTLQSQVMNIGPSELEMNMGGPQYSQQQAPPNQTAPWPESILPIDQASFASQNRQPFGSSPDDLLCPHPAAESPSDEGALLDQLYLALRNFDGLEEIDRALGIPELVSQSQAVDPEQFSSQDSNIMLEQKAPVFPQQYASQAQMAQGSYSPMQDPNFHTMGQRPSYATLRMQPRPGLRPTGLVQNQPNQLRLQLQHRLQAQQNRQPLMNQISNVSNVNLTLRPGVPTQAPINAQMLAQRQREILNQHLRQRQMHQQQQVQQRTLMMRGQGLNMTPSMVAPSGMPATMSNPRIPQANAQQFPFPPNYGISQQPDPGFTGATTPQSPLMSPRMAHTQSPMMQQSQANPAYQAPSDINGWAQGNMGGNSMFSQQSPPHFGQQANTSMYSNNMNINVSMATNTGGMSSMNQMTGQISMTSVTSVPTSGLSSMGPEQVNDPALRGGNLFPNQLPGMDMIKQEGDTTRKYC
Gli-Sufu antag: Gli-Sufu pathway antagonists, primary screen, luciferase luminescence, Sufu-KO-LIGHT cells, uHTS. actives 0.74% (n = 340,000). inhibition, % at 5 µM. Sufu-KO-LIGHT fibroblasts, Gli luciferase reporter luminescence;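 active means inhibition above about 55%, limit read from the data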;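 further: 0% = DMSO-treated cells and 100% = wells with medium but no cells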
Shn3 inh set2: reduction of Shn3 3'UTR firefly luciferase signal, primary screen, Schnurri-3 inhibitor project, cell-based, Clone20 osteoblasts, set 2. Clone20 osteoblast Shn3 3'UTR firefly luciferase, 24 h. inhibition, % at 12.5 µM. actives 0.52% (n = 360,000). AID 588674, 2011;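 active means mean inhibition of at least 75% with every replicate also reaching 75%; inconclusive means mean inhibition at least 75% but some replicate below; inactive means mean inhibition below 75%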;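 further: 0% = median of neutral control wells and 100% = pilot-screen positive control compound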
* hit, by the source's call; i = inactive; u = inconclusive; x = no result given; ! = repeats disagree. Shown are actives, neighbours in structure and some others; about 1.1% of the full set was active somewhere.

SMILES	NCOA3 inh	NR5A2 inv ag	NCOA1 inh	SRC2 inh	Gli-Sufu antag	Shn3 inh set2
COC(=O)[C@]12C[C@H](CC(=O)NCc3ccc(OC)c(OC)c3)C(=O)N(Cc3ccco3)C1=C[C@H](C(C)C)O[C@@H]2C1CC1	x	x	x	3	x	x
O=C(CSc1n[nH]c(-c2ccccn2)n1)Nc1cccc(Cl)c1	16	31	7	15	-3	92*
C[n+]1ccc(/C=C/c2cccs2)cc1	17	-2	-2	-24	6	9
OCCCNc1cc(-c2ccnc(Nc3cccc(Cl)c3)n2)ccn1	87*	96*	86*	65*	75*	90*
O=S1(=O)c2ccc(N3CCN(Cc4ccccc4F)CC3)cc2Oc2ccccc2CN1Cc1cn(Cc2ccccc2C(F)(F)F)nn1	x	x	x	0	x	x
CC1=C/C(=N\OS(=O)(=O)c2ccccc2)C(C)=CC1=O	53	57	-25	x	3	93*
Cc1ccc(NC(=O)c2ccc(CS(=O)(=O)Cc3ccccc3C)o2)c(C)c1	x	x	x	0	x	x
Cc1cc(N2CCN(CCO)CC2)n2nc(C)nc2n1	x	x	x	-27	x	x
CCOC(=O)[C@]12CCCCC/C=C\1N(CCc1ccc(Cl)cc1)C(=O)[C@H]2CC(=O)N1CCN(C(=O)c2ccco2)CC1	x	x	x	13	x	x
CC(=Cc1ccccc1)C=C1SC(=S)N(CCCC(=O)Nc2ccc(C(=O)O)cc2)C1=O	-55	-12	-77	-1	x	-32
CC(=NNC(=S)Nc1ccccc1Cl)c1ccccn1	63*	74*	66*	28	93*	90*
COc1ccc(C)cc1NC(=O)CSc1nnc(-c2n[nH]c3c2CCC3)n1N	x	x	x	-10	x	x
Cc1oc(-c2ccc3c(c2)OCCO3)cc1C(=O)NCC(=O)O	0	-34	-17	-32	-5	-3
Nc1nc(=S)[nH]c2c1C1(CCCCC1)Cc1ccccc1-2	3	3	-13	5	5	90*
COCCCNC(=O)C[C@H]1C[C@@]2(C(=O)OC)C(=C[C@H](C(C)C)O[C@@H]2C2CC2)N(CCc2ccc(OC)c(OC)c2)C1=O	x	x	x	7	x	x
CCOC(=O)C1CCN(S(=O)(=O)c2c(Cl)ccc3nonc23)CC1	-3	8	-28	-140	x	96*
O=[N+]([O-])c1ccc(/C=N/n2cnc3ccccc32)s1	-2	23	-8	-34	15	90*
FC(F)(F)c1cc(C(F)(F)F)c2ccc(N3CCN(c4ccc(Cl)cc4)CC3)nc2n1	-7	4	-6	-9	15	-1
Cn1cc([N+](=O)[O-])c(C(=O)Nc2sc3c(c2C#N)CCC3)n1	-27	-1	-23	-3	-16	95*
Brc1ccc2[nH]c3c(N4CCc5ccccc5C4)ncnc3c2c1	x	x	x	x	72*	x
COc1ccc(-n2c(C)c(C(C)=O)c3cc(O)ccc32)cc1	59	8	68*	48	-14	6
NC(=S)N1OC[C@@H]2COc3ccc4ccccc4c3[C@@H]21	11	28	18	54*	-29	36
O=C1CC(c2ccccc2)CC(O)=C1C=Nc1ccccc1 (stereo unspecified)	11	0	10	5	23	2
O=S1(=O)c2ccc(Br)cc2OC[C@@H](Cc2ccccc2)N1Cc1cn(Cc2ccc(C(F)(F)F)cc2)nn1	x	x	x	11	x	x
Cc1ccnc2c1ccc1ccccc12	-33	4	6	10	-5	-16
SMILES	NCOA3 inh	NR5A2 inv ag	NCOA1 inh	SRC2 inh	Gli-Sufu antag	Shn3 inh set2
CS(=O)(=O)c1ccc(C(=O)OCC(=O)N2CCN(CCC3CCCCC3)CC2)cc1[N+](=O)[O-]	-1	-9	6	3	x	96*
Cc1ccc(C(=O)OCC(=O)N2CCOCC2)cc1	-29	-26	-76	-21	-7	-50
O=C(NCCc1c[nH]c2ccccc12)OCc1cn(Cc2cccc(F)c2F)nn1	x	x	x	5	x	x
Cc1ccnc2c1ccc1c(C)ccnc12	75*	93*	77*	x	91*	90*
Cc1ccc2nc(NC(=O)CCCC(=O)O)sc2c1	32	17	26	57*	33	51
COc1cccc(/C=N/Nc2ccc(C(=O)O)cc2)c1O	79*	46	76*	79*	73*	92*
Cc1ccnc2c1ccc1cccnc12	-50	71	7	52	92*	92*
CCc1nnc(NC(=O)c2nc(S(=O)(=O)Cc3ccccc3)ncc2Cl)s1	-39	-19	-70	12	22	98*
COc1cccc2c1OCC(C(=O)O)C2 (stereo unspecified)	-5	3	-12	-9	-11	-27
Cc1onc(-c2ccccc2)c1C(=O)NC(=S)NNC(=O)c1ccccc1O	76*	90*	64*	16	-10	41
COc1cccc(/C=C2\CC3(OC(=O)c4ccco4)CCCN2C3)c1 (stereo unspecified)	x	x	x	13	x	x
Cc1ccc(-c2cc(-c3nnc(SCC(=O)N4CCOCC4)n3N)[nH]n2)cc1	x	x	x	-28	x	x
O=C(Nc1ccncc1)c1ccc(Cl)c(S(=O)(=O)N2CCc3ccccc32)c1	28	40	27	18	1	89*
O=C(CSc1nc(-c2cccs2)cc(C(F)(F)F)n1)Nc1cc(OCC(F)(F)C(F)F)cc([N+](=O)[O-])c1	13	-32	76*	-7	10	22
CC1CCN(CCCNC(=O)C2CCC(CNS(=O)(=O)c3ccccc3)CC2)CC1 (stereo unspecified)	4	9	6	6	17	-1
CCN1CCN(Cc2ccc(NC(=O)c3ccc(C)c(NC(=O)c4c[nH]c5cc(C(F)(F)F)ccc5c4=O)c3)cc2C(F)(F)F)CC1	1	0	5	16	6	99*!
Cc1c[nH]c2cccc(-c3ccc(OCc4ccccc4)cc3)c12	x	x	x	-20	x	x
O=c1c2ccccc2nc(N/N=C/c2c(O)ccc3ccccc23)n1O	74*	84*	67*	18	33	64
O=C(NNC(=O)C(c1ccccc1)c1ccccc1)c1ccccn1	28	39	19	26	24	93*
O=C(CSc1nnc(Nc2ccccc2)s1)NC1CCS(=O)(=O)C1 (stereo unspecified)	8	-12	-10	14	-12	90*
COC(=O)C1CN(Cc2cn(Cc3ccccc3)nn2)CCS(=O)(=O)N1Cc1ccc(Cl)cc1 (stereo unspecified)	x	x	x	10	x	x
